Experimental findings from PubChem BioAssay (NCATS) are described below.

Each structure is given as a SMILES string. A number with no mark means an inactive call. Inconclusive results are not listed. Activity calls are given as the source filed them. Calls come from the whole dose curve; as a rule, active = well fitted curve in the direction sought with a large enough effect; inconclusive = small, poorly fitted or top-dose-only effect, or another doubt; inactive = no such curve, though single readings can be large; an effect the other way counts as inactive or inconclusive.

A short description of test [1]: Primary qHTS for inhibitors of nuclear receptor binding SET domain protein 2 (NSD2) in an RCH-ACV wild type WT cells (2C) (AID 1645877). For activity change, negative = cell killing: % is set by controls: 0 for no effect and ±100 for the full control effect. Note: nearly all actives have a fitted effect of over 70% in size. Note: potency is the fitted concentration of half-maximal effect.
For test [2], the target named is Glutathione peroxidase 1 (Homo sapiens) (UniProt P07203). In words: Primary qHTS Assay for Inhibitors of Recombinant Selenoprotein Glutathione Peroxidase 1 (GPX1) (AID 1845191). For activity, negative = inhibition: % is set by controls: 0 for no effect and ±100 for the full control effect. Note: nearly all actives have a fitted effect of over 65% in size. The method, boiled down:
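10 nM GPX1 + cpd, 30 min RT; start w/ 1 mM GSH, 0.5 mM cumene hydroperoxide, 0.5 mM NADPH, 100 nM GR, 0.01% BSA; buffer 50 mM Tris-HCl pH 7.5, 2 mM EDTA, 150 mM NaCl; Fl 340/450, 0 & 15 min.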

For test [3], the target named is Phospholipid hydroperoxide glutathione peroxidase GPX4 (Homo sapiens) (UniProt P36969). The test can be described thus: Primary qHTS Assay for Inhibitors of Recombinant Selenoprotein Glutathione Peroxidase 4 (GPX4) (AID 1845192). For activity change, negative = inhibition: series mostly up to about 50 µM; % is set by controls: 0 for no effect and ±100 for the full control effect. Note: nearly all actives have a fitted effect of over 65% in size. The method, boiled down: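 NADPH consumption, followed by fluorescence at 340/450 nm between 0 and 15 min, reports GPX4 activity via coupled glutathione reductase (100 nM). Enzyme 200 nM was pre-exposed to compound 30 min; 0.5 mM cumene hydroperoxide and 1 mM GSH served as substrates.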

For test [4], the target named is Luciferin 4-monooxygenase (Photinus pyralis) (UniProt P08659). The test can be described thus: Primary firefly luciferase (FLuc) qHTS assay for identification of artifact compounds. (AID 1845220).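 For activity change, negative = inhibition: series mostly up to about 54 µM; plate controls were DMSO vehicle for no effect and no enzyme for full effect.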 Note: nearly all actives have a fitted effect of over 60% in size. The method, boiled down:
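Cell-free, 1536-well qHTS. Buffer pH 7.6 with 0.01% Tween-20 and 0.05% BSA; 10 uM D-luciferin, 10 uM ATP; 10 nM P. pyralis luciferase; luminescence after 5 min.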

Test [5] has as its system Nanoluciferase (engineered Oplophorus gracilirostris luciferase). The test can be described thus: Primary Nanoluciferase (NLuc) qHTS assay for identification of artifact compounds. (AID 1845222).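 Note: series mostly up to about 54 µM; 0% = DMSO and -100% = no enzyme.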 The method, boiled down:
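Compounds are pinned into diluted (1:55) conditioned medium of NLuc-expressing S16 cells and held 15 min at room temperature protected from light. Nano-Glo substrate follows, and luminescence is read 5 min later.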

Test [6] can be described thus: Primary redox qHTS assay for identification of artifact compounds. (AID 1845223).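 Note: 0% = DMSO and 100% = reference compound.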 A digest of the protocol: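 Amplex Red (25 uM) and HRP (250 mU/mL) in HBSS, with compounds for 15 min, then 250 uM DTT for 30 min, room temperature, dark. Fluorescence 525/598 nm read; normalized to DMSO and 10 uM DA3003; Hill fit.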

Chain of Glutathione peroxidase 1 (Homo sapiens) (P07203 whole entry, looked up): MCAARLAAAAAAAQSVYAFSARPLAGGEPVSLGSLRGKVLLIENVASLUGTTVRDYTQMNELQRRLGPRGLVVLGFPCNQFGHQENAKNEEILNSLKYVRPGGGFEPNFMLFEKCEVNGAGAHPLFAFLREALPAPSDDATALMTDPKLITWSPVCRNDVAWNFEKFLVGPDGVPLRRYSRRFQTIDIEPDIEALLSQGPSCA
Chain of Phospholipid hydroperoxide glutathione peroxidase GPX4 (Homo sapiens) (P36969 whole entry, looked up): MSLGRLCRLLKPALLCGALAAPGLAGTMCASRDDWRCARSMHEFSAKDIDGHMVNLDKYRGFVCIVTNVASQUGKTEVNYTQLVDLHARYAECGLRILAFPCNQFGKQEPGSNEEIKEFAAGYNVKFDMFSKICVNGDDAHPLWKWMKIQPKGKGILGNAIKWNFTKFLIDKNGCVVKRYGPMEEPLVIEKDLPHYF

Take `C[C@@H]1[C@H]2[C@H](O[C@@H]3O[C@H](CO)[C@@H](O)[C@H](O)[C@H]3O)OC=C(C(=O)O)[C@H]2C[C@@H]1O`: the Potency entry in test [1], in test [2], in test [3], in test [4], in test [5] and in test [6] was “inactive” throughout.

As to `C=C1[C@@H]2CC[C@@H]3[C@@](CCC4C(C(=O)O)(C(=O)O)C[C@@H](O[C@@H]5O[C@H](CO)[C@@H](O)[C@H](O)[C@H]5OC(=O)CC(C)C)C[C@]43C)(C2)[C@H]1O` (stereo partly specified), the Potency result in test [1], in test [2], in test [3], in test [4], in test [5] and in test [6] was “inactive” in each case.

As for `CC(=O)O[C@H]1C[C@@](O)(C(C)C)C2[C@@H](OC(=O)c3ccc(O)cc3)C[C@@]3(C)O[C@H]3C[C@]21C` (stereo partly specified), the Potency result in test [1], in test [2], in test [3], in test [4], in test [5] and in test [6] was “inactive” throughout.

As for `COc1cc2c(cc1OC)[C@@H]1[C@H](O)[C@@H](OC)C=C3CCN(C2)[C@H]31`, the Potency in test [1] was 4500 nM (active). Besides, the Potency entry in test [2], in test [3], in test [4], in test [5] and in test [6] was “inactive” each time.

With `COC(=O)C1=CO[C@@H](O[C@@H]2O[C@H](CO)[C@@H](O)[C@H](O)[C@H]2O)[C@H]2[C@@H]1C=C[C@@]21C=C([C@H](C)O)C(=O)O1`, the Potency result in test [1], in test [2], in test [3], in test [4], in test [5] and in test [6] was “inactive” throughout.

Turning to `C=C(C(=O)O)C1CCC2(C)CCC(O)C(C)(O)C2C1` (stereo unspecified), the Potency entry in test [1], in test [2], in test [3], in test [4], in test [5] and in test [6] was “inactive” each time.

For `COc1cc(C2Oc3c(OC)cc(CCCO)cc3C2CO)ccc1O[C@H]1O[C@H](C)[C@@H](O)[C@H](O)[C@@H]1O` (stereo partly specified), the Potency result in test [1], in test [2], in test [3], in test [4], in test [5] and in test [6] was “inactive” throughout.

Turning to `C[C@@H]1N[C@H]2N(C1=O)c1ccccc1[C@@]2(O)C[C@@H]1C(=O)N[C@@H](C)c2nc3ccccc3c(=O)n21`, the Potency entry in test [1], in test [2], in test [3], in test [4], in test [5] and in test [6] was “inactive” in each case.

With `Cc1cccc(C)c1-n1c(=O)c2cnc(Nc3ccc(N4CCN(C)CC4)cc3)nc2n2c3ccccc3nc12`, the Potency in test [1] was 258 nM (active). Moreover, the Potency result in test [2], in test [3], in test [4], in test [5] and in test [6] was “inactive” in each case.

As to `COc1cc(Br)c(Nc2nc(-c3c(C)nc4ncccn34)cs2)c(Br)c1`, the Potency in test [1] is 2050 nM (active). Also, the Potency result in test [2], in test [3], in test [4], in test [5] and in test [6] was “inactive” in each case.

For `CC1OC(O[C@H]2CC[C@@]3(C)C(CC[C@]4(C)C3CC=C3C5CC(C)(C)CC[C@]5(C(=O)OC5OC(CO)C(OC6OC(COC7OCC(O)C(O)C7O)C(O)C(O)C6O)C(O)C5O)CC[C@]34C)C2(C)C)C(O)C(O)C1OC1OCC(OC2OCC(O)C(O)C2O)C(O)C1O` (stereo partly specified), in test [1], the activity change, negative = cell killing is 2.24% [at 9.23 µM]. In addition, the figures for the activity, negative = inhibition in test [2] and in test [5] were -21.4% [at 9.52 µM] and 0% [at 11.6 µM], respectively. Further, the activity change, negative = inhibition in test [3] was -7.3% [at 9.73 µM]; in test [4] it was -3.25% [at 11.6 µM]. Moreover, in test [6], the redox activity (% of DA3003) was 16.2% [at 11.5 µM].

Turning to `O=C(OC[C@@]1(O)CO[C@@H](O[C@H]2[C@H](Oc3ccc(O)cc3)O[C@H](CO)[C@@H](O)[C@@H]2O)[C@@H]1O)c1ccc(O)cc1`, the Potency result in test [1], in test [2], in test [3], in test [4], in test [5] and in test [6] was “inactive” in each case.

Consider `N#Cc1ccc(C(=O)N2CCC3(CC2)N=C(N)c2c(F)ccc(F)c2N3)cn1`, for which the Potency result in test [1], in test [2], in test [3], in test [4], in test [5] and in test [6] was “inactive” each time.

As to `O=C(O)c1cc(-c2c(-c3ccccc3)nn3ccccc23)n[nH]c1=O`, the Potency result in test [1], in test [2], in test [3], in test [4], in test [5] and in test [6] was “inactive” in each case.

Consider `COC(=O)[C@@H](O)[C@H]1[C@@]2(C)CC3(O)[C@@H](C(=O)[C@H]2O)[C@]24O[C@]25CC(=O)O[C@@H](c2ccoc2)[C@]5(C)CCC4[C@]13C` (stereo partly specified), for which the Potency result in test [1], in test [2], in test [3], in test [4], in test [5] and in test [6] was “inactive” in each case.

As to `CC1=C(CCC(C)CC(=O)O)[C@@]2(C)CCCC(C)(C)C2CC1=O` (stereo partly specified), the Potency entry in test [1], in test [2], in test [3], in test [4], in test [5] and in test [6] was “inactive” in each case.

For `CC(O)/C=C/C1(O)C(C)C(O[C@@H]2O[C@H](CO)[C@@H](O)[C@H](O)[C@H]2O)C(O)CC1(C)C` (stereo partly specified), the Potency result in test [1], in test [2], in test [3], in test [4], in test [5] and in test [6] was “inactive” in each case.

Regarding `OCC(CO[C@@H]1O[C@H](CO)[C@@H](O)[C@H](O)[C@H]1O)c1ccc2c(c1)OCO2` (stereo partly specified), the Potency result in test [1], in test [2], in test [3], in test [4], in test [5] and in test [6] was “inactive” each time.

With `CC1C(OC(=O)c2ccccc2)C(O)C2C(C(=O)O)=COC(OC3OC(CO)C(O)C(O)C3O)C12` (stereo unspecified), the Potency entry in test [1], in test [2], in test [3], in test [4], in test [5] and in test [6] was “inactive” each time.

On to `C[C@@H]1C(=O)OC[C@H]2C(C(=O)O)=C[C@@H]3CC(C)(C)C[C@]312`, for which the Potency result in test [1], in test [2], in test [3], in test [4], in test [5] and in test [6] was “inactive” throughout.

For the molecule `COC(=O)c1ccnc(-c2cc(C(=O)NCCc3ccccc3)ccn2)c1`, the Potency result in test [1], in test [2], in test [3], in test [4], in test [5] and in test [6] was “inactive” throughout.

Consider `C/C(=C/CO)CC[C@@H]1[C@@](C)(O)CCC2C(C)(C)CCC[C@]21C` (stereo partly specified), for which the Potency entry in test [1], in test [2], in test [3], in test [4], in test [5] and in test [6] was “inactive” throughout.

As for `CC(C)c1ccc2c(c1)C(=O)CC1[C@@](C)(C(=O)O)CCC[C@]21C` (stereo partly specified), the Potency result in test [1], in test [2], in test [3], in test [4], in test [5] and in test [6] was “inactive” each time.

Consider `COc1ncc(Nc2ncc([C@@H](C)N3CCN(S(C)(=O)=O)CC3)cc2-c2nc(C)nc(N)n2)cc1F`, for which, in test [1], the Potency is 20.5 nM (active). Moreover, the Potency entry in test [2], in test [3], in test [4], in test [5] and in test [6] was “inactive” each time.

Consider `C=C1OC2CC(C(=O)O)C=CC2NC1=O` (stereo unspecified), for which the Potency result in test [1], in test [2], in test [3], in test [4], in test [5] and in test [6] was “inactive” in each case.

Consider `CC1C(=O)OCC2=CCN3CCC(OC(=O)C(C)(O)C1(C)O)C23` (stereo unspecified), for which the Potency entry in test [1], in test [2], in test [3], in test [4], in test [5] and in test [6] was “inactive” throughout.

As for `CC1C=CC2CCCCC2C1CCC1CC(O)CC(=O)O1` (stereo unspecified), the Potency result in test [1], in test [2], in test [3], in test [4], in test [5] and in test [6] was “inactive” throughout.

For the molecule `CC1C(=O)CC2C3CCC(C(=O)O)C12CC3(C)CO` (stereo unspecified), the Potency result in test [1], in test [2], in test [3], in test [4], in test [5] and in test [6] was “inactive” throughout.

For `COc1cc(C(=O)O)ccc1OC1OC(CO)C(O)C(O)C1O` (stereo unspecified), the Potency result in test [1], in test [2], in test [3], in test [4], in test [5] and in test [6] was “inactive” each time.

Turning to `CCOc1cc(N2CCC(O)CC2)ccc1Nc1ncc2c(n1)N(C1CCCC1)CCC(=O)N2C`, the Potency in test [1] was 1830 nM (active). In addition, the Potency result in test [2], in test [3], in test [4], in test [5] and in test [6] was “inactive” in each case.

In the case of `CC/C=C\CCO[C@@H]1O[C@H](CO[C@@H]2OC[C@H](O)[C@H](O)[C@H]2O)[C@@H](O)[C@H](O)[C@H]1O`, the Potency result in test [1], in test [2], in test [3], in test [4], in test [5] and in test [6] was “inactive” in each case.
